# Source: PubChem BioAssay (EPA / NIEHS)
# Where “and” joins values, the source holds several entries; their conditions need not be identical. Identical values can stand only once. Inconclusive results are not listed. Some structures have more than one record in an assay (separate samples or runs), and their calls can disagree. Calls of active or inactive are those of the source. How the source made its calls: active means hit-call score of the fitted dose curve at least 0.9, where 1 is the maximum; inconclusive means response in the unintended direction; inactive means score below 0.9.
# Legend:
# [1] = target: Estrogen receptor (Homo sapiens) + Estrogen receptor beta (Homo sapiens) (UniProt P03372+Q92731); assay: OT_ER_ERaERb_1440: Odyssey Thera (OT) 24-hour HEK293T Protein-Complementation Assay for Estrogen Receptor-alpha/-beta Homodimer (AID 2283356);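 further: heteromer of ER alpha and ER beta binding domains; hits raise reporter fluorescence and both agonists and antagonists give an increase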
# Summary of the method: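 Heterodimerisation of ERα (aa 310-547) and ERβ (aa 263-489) ligand binding domains was tracked as fluorescence gain in stably transfected HEK293T cells following 24 h dosing, normalised to DMSO controls.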
# [2] = target: Estrogen receptor beta (Homo sapiens) (UniProt Q92731); assay: OT_ER_ERbERb_0480: Odyssey Thera (OT) 8-hour HEK293T Protein-Complementation Assay for Estrogen Receptor-beta/-beta Homodimer (AID 2283357);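 further: active means signal gain over DMSO baseline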
# Sequence of Estrogen receptor beta (Homo sapiens) (Q92731 whole entry, looked up, the tested form may be a part): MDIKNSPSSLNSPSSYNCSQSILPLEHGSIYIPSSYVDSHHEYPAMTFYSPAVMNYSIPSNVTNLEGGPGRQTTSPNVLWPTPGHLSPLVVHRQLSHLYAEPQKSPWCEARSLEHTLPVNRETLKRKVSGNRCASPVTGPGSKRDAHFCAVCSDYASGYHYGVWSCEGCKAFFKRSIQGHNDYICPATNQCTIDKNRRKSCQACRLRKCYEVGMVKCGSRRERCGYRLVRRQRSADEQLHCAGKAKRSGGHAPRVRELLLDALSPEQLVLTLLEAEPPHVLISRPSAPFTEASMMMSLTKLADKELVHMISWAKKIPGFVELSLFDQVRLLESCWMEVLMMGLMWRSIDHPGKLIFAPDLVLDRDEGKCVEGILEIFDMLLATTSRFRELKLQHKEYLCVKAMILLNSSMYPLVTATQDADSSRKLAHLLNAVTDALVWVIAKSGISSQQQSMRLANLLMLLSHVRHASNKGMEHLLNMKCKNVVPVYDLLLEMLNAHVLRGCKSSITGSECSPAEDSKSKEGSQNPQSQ
# Summary of the method: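 Cells (HEK293T, stable ER-beta LBD PCA pair) are treated 8 hours, fixed and Draq5-stained; signal is fluorescence intensity increase relative to vehicle, fitted in the gain direction.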
# [3] = target: Peroxisome proliferator-activated receptor gamma (Homo sapiens) (UniProt P37231); assay: NVS_NR_hPPARg: NovaScreen (NVS) Nuclear Receptor Binding Assay for human Peroxisome Proliferator-activated Receptor gamma (PPARg) (AID 2283370)
# Sequence of Peroxisome proliferator-activated receptor gamma (Homo sapiens) (P37231 whole entry, looked up): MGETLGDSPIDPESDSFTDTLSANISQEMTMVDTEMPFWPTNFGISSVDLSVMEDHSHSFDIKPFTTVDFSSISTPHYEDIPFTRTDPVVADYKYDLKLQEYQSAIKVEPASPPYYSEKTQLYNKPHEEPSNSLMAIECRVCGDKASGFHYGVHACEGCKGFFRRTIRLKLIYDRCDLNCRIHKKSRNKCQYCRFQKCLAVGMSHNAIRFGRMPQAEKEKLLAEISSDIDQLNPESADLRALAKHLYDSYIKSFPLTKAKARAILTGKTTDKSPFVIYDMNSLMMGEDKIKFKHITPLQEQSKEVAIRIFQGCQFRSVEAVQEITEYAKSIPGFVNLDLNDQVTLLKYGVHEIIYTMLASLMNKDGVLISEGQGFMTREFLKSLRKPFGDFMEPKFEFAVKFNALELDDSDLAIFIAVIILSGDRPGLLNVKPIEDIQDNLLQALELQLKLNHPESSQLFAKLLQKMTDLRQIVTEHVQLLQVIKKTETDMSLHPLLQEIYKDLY
# Summary of the method: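 Fluorescence polarization measures competitive binding to extracted PPARg in a cell-free format. Reading is taken at 2 h; activity is signal loss relative to DMSO. Screening at 25 uM in duplicate preceded confirmatory dose series.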
# [4] = target: mouse Estrogen Receptor alpha (Era), Esr1 (gene 13982) (UniProt P19785); assay: NVS_NR_mERa: NovaScreen (NVS) Nuclear Receptor Binding Assay for mouse Estrogen Receptor alpha (Era) (AID 2283378);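 further: hit means loss of bound radioligand signal relative to DMSO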
# Sequence of mouse Estrogen Receptor alpha (Era), Esr1 (gene 13982) (P19785 whole entry, looked up): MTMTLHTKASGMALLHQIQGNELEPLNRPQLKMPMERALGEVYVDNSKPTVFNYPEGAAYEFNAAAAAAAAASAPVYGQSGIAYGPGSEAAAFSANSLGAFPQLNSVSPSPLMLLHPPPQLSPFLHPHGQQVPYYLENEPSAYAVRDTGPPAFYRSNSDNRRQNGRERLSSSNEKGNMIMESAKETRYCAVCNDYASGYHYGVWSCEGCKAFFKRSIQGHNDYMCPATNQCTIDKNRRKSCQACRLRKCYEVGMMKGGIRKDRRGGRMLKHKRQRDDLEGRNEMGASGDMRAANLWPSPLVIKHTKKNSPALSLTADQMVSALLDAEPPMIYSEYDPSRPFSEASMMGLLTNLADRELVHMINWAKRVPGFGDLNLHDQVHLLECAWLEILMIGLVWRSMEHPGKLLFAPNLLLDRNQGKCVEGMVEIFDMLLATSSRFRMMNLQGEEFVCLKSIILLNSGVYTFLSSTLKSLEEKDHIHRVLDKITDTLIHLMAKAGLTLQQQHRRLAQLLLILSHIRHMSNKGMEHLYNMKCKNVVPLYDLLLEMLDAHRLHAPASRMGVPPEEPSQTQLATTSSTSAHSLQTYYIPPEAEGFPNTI
# Summary of the method: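 Test chemicals competed against a specific radioligand for binding to cell-free mouse Era. Duplicate wells at 25 uM were read 18 hours later by filter-based radiodetection, with loss of signal against DMSO scored as activity.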
# [5] = target: Nuclear receptor subfamily 1 group I member 2 (Homo sapiens) (UniProt O75469); assay: NVS_NR_hPXR: NovaScreen (NVS) Nuclear Receptor Binding Assay for human Pregnane X Receptor (PXR) (AID 2283365);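 further: a drop in FRET signal versus DMSO baseline means the compound binds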
# Sequence of Nuclear receptor subfamily 1 group I member 2 (Homo sapiens) (O75469 whole entry, looked up): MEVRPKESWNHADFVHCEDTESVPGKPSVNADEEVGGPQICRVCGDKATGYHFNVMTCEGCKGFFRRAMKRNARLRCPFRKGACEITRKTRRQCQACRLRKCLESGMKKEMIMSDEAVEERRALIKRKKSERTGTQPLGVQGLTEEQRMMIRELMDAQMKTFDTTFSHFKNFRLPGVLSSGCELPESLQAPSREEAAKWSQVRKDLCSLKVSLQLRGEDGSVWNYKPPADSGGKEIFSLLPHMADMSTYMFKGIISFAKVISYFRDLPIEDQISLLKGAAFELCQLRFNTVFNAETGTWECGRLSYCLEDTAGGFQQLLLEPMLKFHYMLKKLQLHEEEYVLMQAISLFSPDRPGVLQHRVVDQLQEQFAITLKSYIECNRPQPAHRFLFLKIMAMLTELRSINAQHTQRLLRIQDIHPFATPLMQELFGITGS
# Summary of the method: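 Binding was measured by time-resolved fluorescence resonance energy transfer after a 2 h exposure of extracted human PXR protein without cells. Compounds were first tested at 25 uM in duplicate, with concentration series for actives; DMSO defined baseline.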
# [6] = target: Glucocorticoid receptor (Homo sapiens) (UniProt P04150); assay: NVS_NR_hGR: NovaScreen (NVS) Nuclear Receptor Binding Assay for human Glucocorticoid Receptor (GR) (AID 2283363);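 on AC50: activity is loss of specific radioligand binding signal relative to DMSO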
# Sequence of Glucocorticoid receptor (Homo sapiens) (P04150 whole entry, looked up): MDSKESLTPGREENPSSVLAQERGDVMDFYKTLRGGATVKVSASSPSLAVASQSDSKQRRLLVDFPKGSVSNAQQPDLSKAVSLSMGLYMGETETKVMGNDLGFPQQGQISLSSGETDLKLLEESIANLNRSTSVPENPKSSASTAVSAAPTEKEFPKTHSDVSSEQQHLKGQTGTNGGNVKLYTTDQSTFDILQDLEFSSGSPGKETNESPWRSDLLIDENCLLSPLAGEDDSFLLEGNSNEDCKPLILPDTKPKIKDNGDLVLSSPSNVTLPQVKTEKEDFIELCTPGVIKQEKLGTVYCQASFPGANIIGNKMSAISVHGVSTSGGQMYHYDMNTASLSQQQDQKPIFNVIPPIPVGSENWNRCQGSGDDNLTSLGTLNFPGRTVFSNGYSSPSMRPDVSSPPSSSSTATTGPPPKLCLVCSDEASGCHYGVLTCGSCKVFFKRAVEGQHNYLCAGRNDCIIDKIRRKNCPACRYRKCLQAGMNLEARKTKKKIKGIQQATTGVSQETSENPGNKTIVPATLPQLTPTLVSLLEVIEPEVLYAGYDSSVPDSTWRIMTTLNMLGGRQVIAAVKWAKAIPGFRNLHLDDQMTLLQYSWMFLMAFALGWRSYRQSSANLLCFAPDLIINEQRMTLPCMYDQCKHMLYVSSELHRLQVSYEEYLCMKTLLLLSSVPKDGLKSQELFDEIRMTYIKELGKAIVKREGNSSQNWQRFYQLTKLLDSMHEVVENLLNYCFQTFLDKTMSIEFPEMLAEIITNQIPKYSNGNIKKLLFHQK
# Summary of the method: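 Competitive displacement of a labelled ligand was measured on cell-free receptor preparations after 16 h exposure. Initial testing used 25 uM in duplicate with plate controls; confirmed actives went into concentration series.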
# [7] = target: human Norepinephrine Transporter (NET), SLC6A2 (gene 6530) (UniProt P23975); assay: NVS_TR_hNET: NovaScreen (NVS) Transporter Assay for human Norepinephrine Transporter (NET) (AID 2283377);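 further: cell-free membrane protein extracted from CHO cells expressing human NET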;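 on AC50: displacement of radioligand from human NET seen as loss of scintillation signal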
# Sequence of human Norepinephrine Transporter (NET), SLC6A2 (gene 6530) (P23975 whole entry, looked up): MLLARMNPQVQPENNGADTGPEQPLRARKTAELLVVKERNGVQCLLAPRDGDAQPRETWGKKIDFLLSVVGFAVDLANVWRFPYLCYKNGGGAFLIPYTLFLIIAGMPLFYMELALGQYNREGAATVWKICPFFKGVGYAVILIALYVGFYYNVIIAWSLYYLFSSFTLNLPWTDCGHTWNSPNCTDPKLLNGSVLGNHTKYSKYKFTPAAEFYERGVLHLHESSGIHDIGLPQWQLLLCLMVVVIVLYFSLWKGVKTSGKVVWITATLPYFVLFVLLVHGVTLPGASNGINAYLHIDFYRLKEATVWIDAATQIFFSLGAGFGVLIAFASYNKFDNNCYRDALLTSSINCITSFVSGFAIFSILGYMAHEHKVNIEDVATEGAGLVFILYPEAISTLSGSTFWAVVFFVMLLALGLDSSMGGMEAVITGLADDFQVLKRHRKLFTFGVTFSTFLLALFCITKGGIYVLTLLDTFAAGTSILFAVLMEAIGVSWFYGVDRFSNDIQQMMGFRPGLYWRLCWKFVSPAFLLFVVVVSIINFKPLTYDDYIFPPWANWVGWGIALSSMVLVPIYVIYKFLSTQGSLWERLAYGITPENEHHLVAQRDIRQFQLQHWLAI
# Summary of the method: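 Scintillation counts of filter-retained radioligand served as the readout, taken 1 h post-dosing in a cell-free CHO-derived system. Test chemicals ran first at 25 uM in duplicate; confirmed hits were retested across concentrations.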
# [8] = test system: guinea pig Dopamine Transporter (DAT), gene 100714898; assay: NVS_TR_gDAT: NovaScreen (NVS) Transporter Assay for guinea pig Dopamine Transporter (DAT) (AID 2283369);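 further: active compounds lower bound radioligand signal relative to DMSO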
# Summary of the method: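 Test chemicals were incubated 2 h with guinea pig striatal membranes and a radioligand; bound label was separated by filtration and counted. Screening ran at 25 uM, followed by concentration-response testing to a 50 uM maximum.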
# [9] = target: human Peroxisome Proliferator-activated Receptor alpha (PPARa), PPARA (gene 5465) (UniProt Q07869); assay: NVS_NR_hPPARa: NovaScreen (NVS) Nuclear Receptor Binding Assay for human Peroxisome Proliferator-activated Receptor alpha (PPARa) (AID 2283359);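 further: activity means loss of TR-FRET signal versus DMSO baseline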
# Sequence of human Peroxisome Proliferator-activated Receptor alpha (PPARa), PPARA (gene 5465) (Q07869 whole entry, looked up): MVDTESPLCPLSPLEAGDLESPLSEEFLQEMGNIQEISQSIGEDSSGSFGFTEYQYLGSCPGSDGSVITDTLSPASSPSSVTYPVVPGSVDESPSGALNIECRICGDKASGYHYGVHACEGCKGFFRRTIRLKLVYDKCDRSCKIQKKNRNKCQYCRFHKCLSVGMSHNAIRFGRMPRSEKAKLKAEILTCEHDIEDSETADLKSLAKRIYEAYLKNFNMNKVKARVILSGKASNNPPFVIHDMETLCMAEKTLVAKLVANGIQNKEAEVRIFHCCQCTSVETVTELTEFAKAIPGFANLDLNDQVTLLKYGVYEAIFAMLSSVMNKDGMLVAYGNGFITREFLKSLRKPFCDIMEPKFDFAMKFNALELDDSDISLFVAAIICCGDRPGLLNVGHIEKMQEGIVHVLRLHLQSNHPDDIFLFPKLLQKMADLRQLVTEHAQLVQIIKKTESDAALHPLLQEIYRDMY
# Summary of the method: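 Chemicals were first screened in duplicate at 25 uM, and active ones were retested across concentration series. Binding was monitored by TR-FRET one hour after dosing, with decreased signal against DMSO counted as activity.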
# [10] = target: guinea pig Sigma Receptor, Non-selective Binding, SIGMAR1 (gene 100135589) (UniProt Q60492); assay: NVS_OR_gSIGMA_NonSelective: NovaScreen (NVS) Nuclear Receptor Binding Assay for guinea pig Sigma Receptor, Non-selective Binding (AID 2283367)
# Summary of the method: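 gp brain membr., radioligand displacement, 1 h, filtration + scint. counting; DMSO = baseline; 25 uM x2 primary, conc.-response confirm.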
# [11] = target: human Adenosine Transporter (Adot), SLC29A1 (gene 2030) (UniProt Q99808); assay: NVS_TR_hAdoT: NovaScreen (NVS) Transporter Assay for human Adenosine Transporter (Adot) (AID 2283368)
# Summary of the method: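 U937-derived membranes, cell-free radioligand binding, filter scintillation 1 h after dosing. 25 uM duplicate screen; hits (e.g. 30% inhibition) run in concentration-response up to 50 uM; loss of signal versus DMSO.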
# [12] = target: human Dopamine Transporter (DAT), SLC6A3 (gene 6531) (UniProt Q01959); assay: NVS_TR_hDAT: NovaScreen (NVS) Transporter Assay for human Dopamine Transporter (DAT) (AID 2283374);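 further: activity means loss of bound radioligand signal relative to DMSO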
# Sequence of human Dopamine Transporter (DAT), SLC6A3 (gene 6531) (Q01959 whole entry, looked up): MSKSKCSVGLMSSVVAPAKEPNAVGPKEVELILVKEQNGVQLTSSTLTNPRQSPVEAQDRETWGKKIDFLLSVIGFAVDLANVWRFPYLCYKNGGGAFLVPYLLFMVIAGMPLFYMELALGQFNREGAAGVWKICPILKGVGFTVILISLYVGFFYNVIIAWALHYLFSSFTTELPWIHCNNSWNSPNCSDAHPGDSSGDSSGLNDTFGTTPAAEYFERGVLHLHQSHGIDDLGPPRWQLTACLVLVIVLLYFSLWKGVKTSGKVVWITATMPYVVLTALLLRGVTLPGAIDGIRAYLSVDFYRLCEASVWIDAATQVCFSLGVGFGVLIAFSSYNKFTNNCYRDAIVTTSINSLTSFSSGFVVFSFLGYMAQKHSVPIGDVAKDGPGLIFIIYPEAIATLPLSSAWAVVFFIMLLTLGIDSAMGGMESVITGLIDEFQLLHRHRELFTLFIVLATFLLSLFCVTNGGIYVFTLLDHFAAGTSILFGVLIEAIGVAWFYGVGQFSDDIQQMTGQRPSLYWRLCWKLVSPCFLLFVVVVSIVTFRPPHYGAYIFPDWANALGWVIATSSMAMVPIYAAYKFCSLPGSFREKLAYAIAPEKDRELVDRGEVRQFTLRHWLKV
# Summary of the method: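 Test chemicals were first screened in duplicate at 25 uM, with actives retested as concentration series. Displacement of a specific radioligand from cell-free human dopamine transporter was measured after 1 h by filtration and scintillation counting.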
# [13] = target: rat Serotonin Transporter (SERT), Slc6a4 (gene 25553) (UniProt P31652); assay: NVS_TR_rSERT: NovaScreen (NVS) Transporter Assay for rat Serotonin Transporter (SERT) (AID 2283375)
# Summary of the method: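 Steps: rat forebrain membranes dosed with chemical (25 uM duplicate primary; concentration series for actives); 1 h incubation; labelled ligand bound, filtered, counted by scintillation. Activity scored as signal loss vs DMSO.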
# PGR (gene 5241) = PGR (gene 5241) (UniProt P06401); assay: NVS_NR_hPR: NovaScreen (NVS) Nuclear Receptor Binding Assay for human Progestron Receptor (PR) (AID 2283360);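 further: active means loss of bound radioligand signal versus DMSO baseline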
# Summary of the method: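 T47D-derived receptor preparation, cell-free, with tritiated or iodinated radioligand displacement measured by scintillation 18 h post-dosing. Single 25 uM duplicate screen, then concentration series; signal loss relative to DMSO.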
# [14] = target: Retinoic acid receptor alpha (Homo sapiens) (UniProt P10276); assay: NVS_NR_hRAR_Antagonist: NovaScreen (NVS) Nuclear Receptor Binding Assay for human Retinoic Acid Alpha Receptor Antagonism (RAR) (AID 2283358)
# Sequence of Retinoic acid receptor alpha (Homo sapiens) (P10276 whole entry, looked up): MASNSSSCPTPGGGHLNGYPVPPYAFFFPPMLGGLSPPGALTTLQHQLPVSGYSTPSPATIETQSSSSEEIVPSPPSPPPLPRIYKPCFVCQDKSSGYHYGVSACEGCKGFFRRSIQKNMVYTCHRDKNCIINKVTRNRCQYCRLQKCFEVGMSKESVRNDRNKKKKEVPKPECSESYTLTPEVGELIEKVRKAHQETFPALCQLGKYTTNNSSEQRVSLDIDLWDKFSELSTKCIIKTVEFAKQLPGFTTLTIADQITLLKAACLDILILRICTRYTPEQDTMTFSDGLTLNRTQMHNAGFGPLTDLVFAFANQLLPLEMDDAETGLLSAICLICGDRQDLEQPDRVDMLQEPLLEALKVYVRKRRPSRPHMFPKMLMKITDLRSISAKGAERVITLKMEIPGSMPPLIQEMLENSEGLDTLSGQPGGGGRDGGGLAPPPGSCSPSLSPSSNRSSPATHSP
# Summary of the method: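 TR-FRET, cell-free, antagonist format; 2 h incubation after dosing; DMSO = baseline; signal loss fitted; 25 uM duplicate primary, then conc. series.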
# [15] = target: Retinoic acid receptor alpha (Homo sapiens) (UniProt P10276); assay: NVS_NR_hRARa_Agonist: NovaScreen (NVS) Nuclear Receptor Binding Assay for human Retinoic Acid Alpha Receptor Agonism (RAR) (AID 2283361)
# Summary of the method: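 Readout is time-resolved fluorescence resonance energy transfer after a 2 h exposure of cell-free extracted receptor protein. Initial testing used 25 uM in duplicate, with concentration-response follow-up for active chemicals.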
compound,measurement,setting,value
CC(C)(C)c1ccc(S)cc1,outcome,[1],inactive
same,outcome,[2],inactive
same,outcome,[3],inactive
same,AC50,[4],10.6 µM (active)
NCCN1CCNCC1,outcome,[1],inactive
same,outcome,[5],inactive
O=S1(=O)CC(Cl)(Cl)C(Cl)(Cl)C1,AC50,[6],25 µM (active)
same,outcome,[4],inactive
O=C(O)C1=NN(c2ccc(S(=O)(=O)O)cc2)C(=O)C1,outcome,[5],inactive
COC(=O)C(C)Oc1ccc(Oc2ncc(C(F)(F)F)cc2Cl)cc1 (configuration not stated),outcome,[2],inactive
same,AC50,[4],0.164 µM (active)
CCC(C)(C)c1cc(O)c(C(C)(C)CC)cc1O,outcome,[4],inactive
CCOCC(C)O (configuration not stated),outcome,[1],inactive
same,outcome,[2],inactive
same,AC50,[4],35 µM (active)
Cc1cc(O)c(C)c(C)c1O,outcome,[7],inactive
[Cl][Dy]([Cl])[Cl],AC50,[8],17.4 µM (active)
C=CC(=O)OCC(CO)(COC(=O)C=C)COC(=O)C=C,AC50,[6],4.96 µM (active)
O=C(c1ccc(OCCN2CCCCC2)cc1)c1c(-c2ccc(O)cc2)sc2cc(O)ccc12,AC50,[9],6.51 µM (active) and 6.99 µM (active) and 5.41 µM (active)
same,AC50,[6],6.7 µM (active) [middle of 4 runs]
same,AC50,[5],1.7 µM (active) and 3.59 µM (active) and 1.46 µM (active)
same,AC50,[10],4.67 µM (active)
same,AC50,[11],14.6 µM (active)
same,AC50,[8],2.14 µM (active)
same,AC50,[12],1.76 µM (active)
same,AC50,[13],9.25 µM (active)
same,AC50,[7],0.366 µM (active)
CCC(=O)OCC=Cc1ccccc1,AC50,[12],29.2 µM (active)
C=C(C)C(N)=O,outcome,[7],inactive
CC(CO)(CO)[N+](=O)[O-],outcome,PGR (gene 5241),inactive
CN(C)C,outcome,[1],inactive
same,outcome,[5],inactive
CC/C=C\CCOC(C)OCC (configuration not stated),outcome,[4],inactive
CC(O)CN (configuration not stated),outcome,[1],inactive
same,outcome,[2],inactive
same,AC50,[4],6.65 µM (active)
C=C(C)C(=O)OCCC(C)OC(=O)C(=C)C (configuration not stated),AC50,[3],20.1 µM (active)
CC/C(=C(\c1ccccc1)c1ccc(OCCN(C)C)cc1)c1ccccc1,outcome,[14],inactive
same,outcome,[9],inactive
same,outcome,[15],inactive
same,AC50,[6],3.08 µM (active) and 6.38 µM (active)
same,outcome,[6],inactive
same,outcome,[5],inactive
same,AC50,[10],0.491 µM (active)
same,AC50,[8],3.1 µM (active)
same,outcome,[3],inactive
same,AC50,[12],6.98 µM (active)
same,AC50,[7],3.85 µM (active)
CN(C)CCC=C1c2ccccc2CCc2ccccc21,outcome,[4],inactive
CC(C)CCCC(C)(C)O,outcome,[1],inactive
same,outcome,[3],inactive
c1ccc2c(c1)-c1ccc3ccc4cccc5cc-2c1c3c45,outcome,[6],inactive
CC(C)C(=O)c1ccccc1,outcome,[1],inactive
same,outcome,[5],inactive
O=C(O)c1ccccc1O,outcome,[3],inactive
[O-]/[N+](=N\O)c1ccccc1,outcome,[2],inactive
same,outcome,[5],inactive
same,outcome,[3],inactive
CC(=O)CC(=O)N(C)C,outcome,[1],inactive
same,outcome,[2],inactive
same,outcome,[4],inactive
CC(=O)C1C(=O)C=C(C)OC1=O (configuration not stated),outcome,[2],inactive
same,outcome,[4],inactive
C=C1CC[C@H]2O[C@]2(C)CC[C@@H]2[C@@H]1CC2(C)C,outcome,PGR (gene 5241),inactive
CC(C)(O)CCc1ccccc1,AC50,[8],25 µM (active)
same,outcome,[12],inactive
CC1=CCC(=C(C)C)CC1,outcome,[5],inactive
same,outcome,[3],inactive
CC1(C)CC(=O)CC(C)(C)N1,outcome,[6],inactive
C=CC(O)CCCCC (configuration not stated),outcome,[5],inactive
CC(=O)Oc1c(C)c(C)c2c(c1C)CC[C@@](C)(CCC[C@H](C)CCC[C@H](C)CCCC(C)C)O2,outcome,[5],inactive
same,outcome,[3],inactive
